Several values for one entry are separate records, joined by “and”; a condition that tells them apart may be missing. Equal entries are not always repeated. In all, about 5,500 compounds went through this assay and about 2,000 (36%) were called active. Not shown: some 18% with an inconclusive outcome. Cut-off read from the data, not from the text of the source: active = normalized growth mostly below about 0.91 (no sharp cut-off); inconclusive = no clear call, values can overlap the other calls; inactive = mostly above about 0.92. The list shows a part of the results.
Test: chemical genetic growth profiling, strain panel (AID 1159580);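 note: tested at 20 µM; growth read once vehicle control cultures reached saturation at 30 °C; 1 = growth at the plate median or of vehicle wells; lower values mean less growth of the strain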
Conditions: S. cerevisiae deletion strains, growth OD

Measured: normalized growth

O=C(O)CCCCC1CCSS1 (configuration not stated)
inactive: locus YAL013W, strain DEP1, stronger effect = lower value 0.97 | locus YAL021C, strain ccr4, stronger effect = lower value 1 | locus YAL026C, strain drs2, stronger effect = lower value 0.94 | locus YAL030W, strain snc1, stronger effect = lower value 0.974 | locus YBL061C, strain skt5, stronger effect = lower value 0.979 | locus YBR009C, strain hhf1, stronger effect = lower value 0.933 | locus YBR021W, strain FUR4, stronger effect = lower value 0.987 | locus YBR023C, strain chs3, stronger effect = lower value 0.977 | locus YBR171W, strain sec66, stronger effect = lower value 0.934 | locus YBR229C, strain ROT2, stronger effect = lower value 0.953 | locus YBR231C, strain swc5, stronger effect = lower value 0.979 | locus YBR279W, strain paf1, stronger effect = lower value 0.978 | locus YCL011C, strain gbp2, stronger effect = lower value 0.959 | locus YCL016C, strain dcc1, stronger effect = lower value 0.983 | locus YCL029C, strain bik1, stronger effect = lower value 0.993 | locus YCL061C, strain MRC1, stronger effect = lower value 0.956 | locus YCL069W, strain vba3, stronger effect = lower value 0.973 | locus YCR088W, strain abp1, stronger effect = lower value 0.978 | locus YDL005C, strain med2, stronger effect = lower value 1.02 | locus YDL035C, strain GPR1, stronger effect = lower value 0.98 | locus YDL040C, strain nat1, stronger effect = lower value 0.976 | locus YDL074C, strain BRE1, stronger effect = lower value 0.99 | locus YDL101C, strain DUN1, stronger effect = lower value 0.978 | locus YDL134C, strain PPH21, stronger effect = lower value 0.974 | locus YDL185W, strain tfp1, stronger effect = lower value 0.942 | locus YDL192W, strain arf1, stronger effect = lower value 0.979 | locus YDR001C, strain nth1, stronger effect = lower value 0.971 | locus YDR069C, strain doa4, stronger effect = lower value 0.982 | locus YDR101C, strain arx1, stronger effect = lower value 0.996 | locus YDR137W, strain rgp1, stronger effect = lower value 0.883 | locus YDR150W, strain NUM1, stronger effect = lower value 0.958 | locus YDR159W, strain sac3, stronger effect = lower value 0.984 | locus YDR162C, strain NBP2, stronger effect = lower value 0.938 | locus YDR195W, strain ref2 0.994 | locus YDR297W, strain sur2, stronger effect = lower value 0.975 | locus YDR318W, strain mcm21, stronger effect = lower value 0.992 | locus YDR334W, strain swr1, stronger effect = lower value 0.978 | locus YDR335W, strain msn5, stronger effect = lower value 0.97 | locus YDR388W, stronger effect = lower value 0.985 | locus YDR392W, strain spt3, stronger effect = lower value 0.888 | locus YDR502C, strain sam2, stronger effect = lower value 0.975 | locus YEL003W, strain gim4, stronger effect = lower value 0.961 | locus YEL037C, strain rad23, stronger effect = lower value 0.976 | locus YEL061C, strain CIN8 (second series), stronger effect = lower value 0.968 | locus YEL061C, strain CIN8, stronger effect = lower value 0.975 | locus YER015W, strain faa2, stronger effect = lower value 0.985 | locus YER016W, strain bim1, stronger effect = lower value 0.983 | locus YER110C, stronger effect = lower value 0.961 | locus YER111C, strain swi4, stronger effect = lower value 0.963 | locus YER155C, strain BEM2 (second series), stronger effect = lower value 0.922 | locus YER155C, strain BEM2, stronger effect = lower value 0.989 | locus YER167W, strain BCK2, stronger effect = lower value 0.981 | locus YFR010W, strain ubp6, stronger effect = lower value 0.962 | locus YGL078C, strain dbp3, stronger effect = lower value 0.981 | locus YGL086W, strain mad1, stronger effect = lower value 0.97 | locus YGL167C, strain pmr1, stronger effect = lower value 0.95 | locus YGL173C, strain kem1, stronger effect = lower value 0.973 | locus YGL227W, strain vid30, stronger effect = lower value 0.965 | locus YGL240W, strain doc1, stronger effect = lower value 0.956 | locus YGL248W, strain PDE1, stronger effect = lower value 0.981 | locus YGL253W, strain hxk2, stronger effect = lower value 0.992 | locus YGR078C, strain PAC10, stronger effect = lower value 0.999 | locus YGR135W, strain pre9, stronger effect = lower value 0.982 | locus YGR229C, strain SMI1, stronger effect = lower value 1.01 | locus YGR252W, strain gcn5, stronger effect = lower value 0.873 | locus YHR013C, strain ard1, stronger effect = lower value 0.935 | locus YHR027C, strain rpn1, stronger effect = lower value 0.987 | locus YHR030C, strain SLT2, stronger effect = lower value 0.98 and 0.943 | locus YHR079C, strain IRE1 (second series), stronger effect = lower value 0.984 | locus YHR094C, strain hxt1, stronger effect = lower value 0.981 | locus YHR129C, strain ARP1, stronger effect = lower value 0.997 | locus YHR142W, strain chs7, stronger effect = lower value 1.02 | locus YHR200W, strain rpn10, stronger effect = lower value 0.991 | locus YIL066C, strain RNR3, stronger effect = lower value 0.985 | locus YIL073C, strain SPO22, stronger effect = lower value 0.978 | locus YIL125W, strain kgd1, stronger effect = lower value 0.99 | locus YIR030C, strain dcg1, stronger effect = lower value 0.978 | locus YJL092W, strain hpr5, stronger effect = lower value 0.972 | locus YJL095W, strain BCK1 (second series), stronger effect = lower value 0.975 | locus YJL095W, strain BCK1, stronger effect = lower value 1.03 and 0.902 | locus YJL115W, strain asf1, stronger effect = lower value 0.978 | locus YJL129C, strain trk1, stronger effect = lower value 0.91 | locus YJL134W, strain LCB3, stronger effect = lower value 0.977 | locus YJL154C, strain vps35, stronger effect = lower value 0.975 | locus YJL164C, strain tpk1, stronger effect = lower value 0.967 | locus YJL166W, strain qcr8, stronger effect = lower value 0.976 | locus YJL168C, strain set2, stronger effect = lower value 0.992 | locus YJL187C, strain SWE1 (second series), stronger effect = lower value 0.992 | locus YJL187C, strain SWE1, stronger effect = lower value 0.973 | locus YJR043C, strain POL32, stronger effect = lower value 1.01
active: locus YHR079C, strain IRE1, stronger effect = lower value 0.383 | locus YJR066W, strain TOR1, stronger effect = lower value 0.812
